# Screening data as filed in PubChem.
# Most compounds without a hit are left out; they make up all but 4.7% or so of the library.
# tim23-1 inh: growth inhibitors of tim23-1 mutant yeast, primary screen, luminescence, uHTS; S. cerevisiae tim23-1 growth, BacTiter-Glo luminescence, 24 h; inhibition, % at 20 µM; 330,000 tested, 1.3% active; AID 463212, 2010;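 active = growth inhibition of the mutant yeast at or above 50%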;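 note: temperature-sensitive mutant grown at 25 °C; plate controls were DMSO-treated mutant yeast for no effect and medium wells lacking yeast for full effect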
# TIM10 inh: growth inhibitors of isogenic TIM10 control yeast, primary screen, counter-screen for tim10-1 yeast inhibitor project, luminescence, uHTS; S. cerevisiae TIM10 strain growth, BacTiter-Glo luminescence, 24 h; inhibition, % at 10 µM; 330,000 tested, 1.4% active;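 active = inhibition of 40% or more at the single tested concentration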;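 note: wild-type TIM10 isogenic control strain grown at permissive 25 °C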
# tim10-1 inh: growth inhibitors of tim10-1 mutant yeast, primary screen, luminescence, uHTS | S. cerevisiae tim10-1 ts strain growth, BacTiter-Glo, 24 h | inhibition, % at 20 µM | 330,000 tested, 2.2% active;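 active = inhibition of at least 40%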;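 note: mutant grown at 25 °C; 0% = DMSO wells with yeast and 100% = wells holding no yeast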
# PfHsp90 yeast 2: growth inhibition of PfHsp90-expressing yeast, primary screen, antimalarial PfHsp90 inhibitor project, S. cerevisiae, BacTiter-Glo luminescence, single point, set 2; BacTiter-Glo ATP, 48 h; yeast lacking PDR1 and PDR3 efflux regulators; inhibition, % at 9.4 µM; 310,000 tested, 0.32% active; AID 504621, 2011;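 active = every replicate shows inhibition above about 80%, whatever the replicate mean, limit read from the data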;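 note: 0% = DMSO neutral controls and 100% = 20 µM radicicol positive controls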
# ATG4B inh: ATG4B protease inhibitors, primary screen, biochemical, fluorescence, uHTS | Cysteine protease ATG4B (Homo sapiens), Q9Y4P1 | ATG4B cleavage of LC3-PLA2, NBD-HPC fluorescence, 1 h | inhibition, % at 8.33 µM | 340,000 tested, 0.51% active | AID 504462, 2011; in the data active = inhibition above about 40%
# Target sequence (Q9Y4P1 whole entry, looked up): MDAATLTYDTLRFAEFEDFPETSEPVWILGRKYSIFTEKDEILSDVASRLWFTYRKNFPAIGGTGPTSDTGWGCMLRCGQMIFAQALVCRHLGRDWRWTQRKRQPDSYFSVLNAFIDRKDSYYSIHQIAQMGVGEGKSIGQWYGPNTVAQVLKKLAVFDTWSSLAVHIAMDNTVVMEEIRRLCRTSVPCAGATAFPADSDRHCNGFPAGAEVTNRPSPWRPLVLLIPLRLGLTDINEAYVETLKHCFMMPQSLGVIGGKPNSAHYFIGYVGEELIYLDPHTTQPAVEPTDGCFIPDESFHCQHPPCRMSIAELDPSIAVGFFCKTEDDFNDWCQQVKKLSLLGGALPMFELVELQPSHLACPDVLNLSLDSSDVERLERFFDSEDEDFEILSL
# SKKanGAS inh: S. pyogenes SKKanGAS growth inhibitors in kanamycin, primary screen, streptokinase expression inhibitor project, SKKanGAS strain, BacTiter-Glo luminescence; 6 h; inhibition, % at 7.5 µM; 300,000 tested, 1.3% active; AID 1662, 2009;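 active = mean replicate score, as percent of positive control median, at least 50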;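 note: strain carries kanamycin resistance gene driven by streptokinase promoter and grows in 40 µg/ml kanamycin; loss of luminescence reflects streptokinase promoter inhibition or plain growth inhibition; 0% = median of DMSO wells and 100% = positive control at its reference dose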
# tim10 confirm: growth inhibitors of wild-type TIM10 yeast, confirmation, counter-screen for tim10-1 synthetic lethality project, single concentration, luminescence, S. cerevisiae; S. cerevisiae tim10 strain growth, BacTiter-Glo luminescence, 24 h; inhibition, % at 10 µM; 4,600 tested, 63% active; shares compounds with TIM10 inh;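 active = inhibition of yeast growth at or above a set limit in either of two replicates at 10 µM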;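 note: this counterscreen used the strain with wild-type TIM10; 0% = yeast with DMSO and 100% = medium wells lacking yeast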
# * = called active by the depositor; nt = not tested or not shown.
SMILES,tim23-1 inh,TIM10 inh,tim10-1 inh,PfHsp90 yeast 2,ATG4B inh,SKKanGAS inh,tim10 confirm
C/C(=N\NC(=S)NCc1ccccc1)c1ccc2ccccc2c1,44,54*,39,-41,2,-14,-12
COc1ccc(Cn2c(-c3ccc(C)cc3)c[n+]3ccccc23)cc1,-3,42*,37,22,2,1,51*
CCCC(=O)Nc1cc(C)c(NC(=O)c2cccs2)cn1,16,1,-16,22,3,-19,nt
CCOC(=O)Cn1nnc(-c2ccccc2)n1,6,-4,1,-6,-12,0,nt
COc1ccc2[nH]c(C)c(CCNC(=S)Nc3ccc(C)cc3)c2c1,25,40*,40,12,-1,-13,19
Cc1cc(C)n(-c2nc3ccccc3nc2N2CCC(C)CC2)n1,24,42*,25,nt,3,-7,18
O=C(/C=C/c1ccc2ccccc2n1)c1cc(Br)ccc1O,35,52*,34,-14,2,20,31*
Cc1nc2ccc(NS(=O)(=O)c3ccc(F)cc3)cc2s1,9,60*,3,0,-1,-3,0
CC(=O)c1sc(N/N=C\c2cccc(Br)c2)nc1C,44,41*,37,-27,-21,13,-11
C=CCC[C@H](Cc1ccc(F)cc1)C(=O)OC[C@@H](NC(=O)[C@H](CC=C)CC(=O)NCCO)C(C)(C)C,5,2,-7,-8,7,nt,nt
CC(C)c1ccc(OCC(=O)Nc2cccc(C(=O)Nc3ccccc3C(=O)O)c2)cc1,27,20,-25,1,14,34,nt
O=C(Nc1ccccn1)c1ccc2c(=O)n3c(nc2c1)CCCCC3,48,51*,14,-10,-3,nt,35*
O=C(Nc1ccc(F)cc1)C1CCN(S(=O)(=O)c2ccc3[nH]c(=O)oc3c2)CC1,-7,74*,-8,11,1,-2,6
CCOc1cc(/C=N/N=C/c2ccc(O)c(OCC)c2)ccc1O,4,12,14,-5,-6,2,nt
COCCCNC(=S)N/N=C/c1ccc2ccccc2c1,35,41*,16,-12,-6,-3,37*
Fc1ccc(-c2nc3c(-c4ccc(Cl)cc4)cnn3cc2CCN2CCOCC2)cc1,-24,1,29,-38,-8,-3,nt
Cc1ccc(O)c(-c2cc(-c3ccccc3F)[nH]n2)c1,18,48*,39,10,18,8,43*
Cc1cccc(Cn2cnc3c(nnn3Cc3ccc(Cl)cc3)c2=O)c1,9,-18,-1,34,9,0,nt
CC1=C(C(=O)OC2CCCCC2)C(c2cccs2)n2c(nc3ccccc32)N1 (stereo unspecified),5,21,3,-26,3,34,nt
COc1ccc(-n2cnc3scc(-c4ccc(OC)c(OC)c4)c3c2=O)cc1,41,40*,37,-4,-1,-8,-1
Cc1cc(Oc2nnnn2-c2ccccc2)ccc1Cl,39,40*,40,nt,2,10,30*
c1ccc(C(c2nnnn2C2CCCC2)N2CCN(c3nc4ccccc4s3)CC2)cc1 (stereo unspecified),12,47*,36,-13,6,16,-19
O=C(Nc1ccc(S(=O)(=O)N2CCCC2)cc1)c1cc(F)c(F)cc1Cl,36,41*,38,-12,5,-1,33*
CC(C)COP(=O)(c1ccc(N(C)C)cc1)C(O)c1ccc(Br)cc1 (stereo unspecified),26,42*,27,3,2,-4,35*
Cc1ccc(/C=N/NC(=S)NCCc2ccccc2)s1,-3,10,-60,-1,2,5,nt
SMILES,tim23-1 inh,TIM10 inh,tim10-1 inh,PfHsp90 yeast 2,ATG4B inh,SKKanGAS inh,tim10 confirm
CN1c2ccccc2C(C)(C)[C@]12C=Cc1cc(O)ccc1O2,42,45*,36,-24,8,7,35*
O=C(CCc1nnc(CCCCc2ccccc2)o1)NCCc1cccnc1,7,4,11,nt,12,-1,nt
C#CCNC(=O)C1=C[C@@H](C)[C@H](CCCO)[C@@H](OCC)O1,-3,2,-23,-8,1,-2,nt
CCC1CCCCN1C(=O)CSc1nnc2nc(C)cc(C)n12 (stereo unspecified),3,43*,1,-23,2,nt,-14
O=C(NNC(=S)NC1CCCCC1)c1cccc(S(=O)(=O)Nc2ccccc2Cl)c1,21,41*,28,-27,7,10,41*
Cc1ccccc1-c1nnc(SCc2ccc(F)cc2)o1,24,17,23,-10,17,-12,nt
CNC(=O)c1snnc1-c1ccccc1,-1,-6,-6,nt,7,1,nt
CCNc1nc(NCC)n2c(SCC(=O)c3ccc(C(C)C)cc3)nnc2n1,4,8,4,11,-5,-19,nt
COc1ccc(-n2c(SCC(=O)C(C)(C)C)nc3ccsc3c2=O)cc1,13,-3,18,5,-2,0,nt
COc1ccccc1CNc1cc(CSc2ccc(Cl)cc2)nc(C)n1,37,3,17,nt,18,-1,nt
COc1cccc(C(=O)Nc2c(C)n[nH]c2C)c1,4,13,12,-3,3,-4,nt
COc1cc(C(=S)N2CCN(c3cccc(Cl)c3)CC2)ccc1O,40,41*,24,-31,-1,0,46*
CCOC(=O)c1c(C)[nH]c(C(=O)N/N=C/c2ccc(Br)cc2)c1C,39,50*,26,-1,-15,10,46*
CC(C)C(=O)Nc1nnc(-c2ccccc2)o1,-2,5,7,9,1,-3,nt
Cc1ccccc1-c1nc2cc(N)ccc2o1,3,12,17,-10,-1,-10,nt
O=C(O)CC/C(=C\c1cc([N+](=O)[O-])ccc1Cl)c1nc2ccccc2s1,nt,nt,nt,-73,17,30,nt
Cc1ccccc1Oc1nc2c(C)cccn2c(=O)c1/C=C(\C#N)C(=O)NC1CCS(=O)(=O)C1 (stereo unspecified),17,41*,18,6,-7,-2,16
CC(=O)c1ccc(-c2ccc(C(=O)Nc3nc(-c4ccccn4)cs3)o2)cc1,0,-12,1,-5,-8,nt,nt
ClCc1nc2ccccc2c2ccccc12,47,41*,34,-6,2,-3,38*
